Sampled rows, rich in hits. Any-hit rate of the full collection: about 3.1%.
GSIS activator: primary screen for activators of insulin secretion dependent on glucose, INS-1E cells, GLuc reporter luminescence | actives 0.61% (n = 370,000) | INS-1E GLuc reporter insulin secretion, 2-3 h | activation, % at 16.6 µM;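 active = lowest replicate activation of at least 40%, so every replicate reaches that level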;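 also: 0% = median of neutral control wells and 100% = median of IBMX positive control wells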
Env fusion inh: blocks HIV Env-driven cell-cell fusion | HeLa-JRFL Env/CEM21 cell fusion, luciferase | inhibition, % at 12.3 µM | actives 1.1% (n = 360,000) | AID 651610;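 active = mean replicate inhibition score of at least 50 and every replicate individually at or above 50; inconclusive = only one of the two criteria met; inactive = mean below 50 and not all replicates reaching 50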;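 also: 0% = plate neutral controls and 100% = maraviroc near 300 nM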
C2C12 statin: suppressors of simvastatin-induced myotoxicity in C2C12 myotubes | ATP luminescence, 48 h; scaled: DMSO 0, geranylgeraniol control 100 | rescue of ATP level, % at 7.49 µM | actives 0.78% (n = 330,000) | AID 602340;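 active = mean ATP rescue above about 67%, or every replicate alone reaching that limit, limit read from the data, passing the limit was not always enough; inconclusive = no clear call, values can overlap the other calls; inactive = mean under the limit and some replicate under it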;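 also: myotubes were challenged with 10 µM simvastatin during compound exposure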
PAX8 inh HTS: inhibitors of PAX8 transcriptional activity in RMG-I cells. RMG-I TPO-luciferase reporter, SteadyGlo, 24 h. inhibition, % at 12.6 µM. actives 1.2% (n = 360,000). AID 652154;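 active = mean replicate inhibition at least 60% with every replicate also reaching 60%; inconclusive = only one of the two criteria is met; inactive = mean below 60% and not all replicates reaching 60%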;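 also: luciferase light reporting Pax8 driven TPO promoter activity; plate controls were median of neutral control wells for no effect and mitoxantrone controls for full effect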
miR122 inh: inhibitors of miR-122 in Huh7 cells. activation (reporter increase), % at 12.5 µM. actives 0.3% (n = 340,000). Huh7 miR-122 Renilla luciferase sensor, 48 h; neutral wells = 0, positive control = 100;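 active = mean replicate activation score at least 90 and every replicate individually at or above 90; inconclusive = only one of the two criteria met; inactive = neither criterion met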;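 also: higher luciferase means less miR-122 activity so hits act as miR-122 inhibitors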
EWS-Fli inh: inhibitors of EWS/Fli oncoprotein transcriptional activity; actives 0.67% (n = 350,000); AID 651661; inhibition, % at 12.6 µM; A673 NR0B1-luciferase reporter, viability-normalised;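 active = mean inhibition of at least 50% after viability correction, with every replicate also passing that limit; inconclusive = mean reaches 50% but only one of two replicates passes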;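 also: firefly luciferase signal divided by Alamar Blue viability fluorescence both relative to DMSO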
* = called active by the depositor; u = inconclusive; x = no result given; ! = not confirmed by another sample; [ ] = another dose, or the depositor's remark.

SMILES	GSIS activator	Env fusion inh	C2C12 statin	PAX8 inh HTS	miR122 inh	EWS-Fli inh
Cc1ccc(-c2nnc(-c3cccc4ccccc34)o2)cc1	17.4	-141.1	0.8	-1.7	3.0	-69.7
Clc1ccc2[nH]cc(-c3nnnn3-c3ccc4ccccc4c3)c2c1	x	-26.9	x	15.8	212.4*	x
CCCCCCCCN1C(=O)[C@@H](CC(=O)N2CCN(C(=O)C3CC3)CC2)C[C@@]2(C(=O)OC)C1=C[C@H](C1CCCC1)O[C@@H]2C	71.8*	u	x	21.2	x	12.5
C[C@@H]1CN([C@@H](C)CO)C(=O)CCCn2nncc2CO[C@H]1CN(C)Cc1ccccc1	40.9*!	-36.1	-1.1	-16.8	-3.2	-1.9
Cc1nn(C)c(C)c1NC(=O)c1ccnn1C	x	x	-3.6	x	3.0	x
COc1ccc(NC(=S)/N=C(\N)Nc2nc(C)c3ccc(C)cc3n2)cc1	-2.0	-10.7	-37.8	18.1	9.5	12.4
C#CCN(C[C@@H]1[C@@H](OC(=O)NCCCCCC)[C@@H](OC(=O)NCCCCCC)Cn2c(=O)ccc(=O)n21)S(=O)(=O)c1ccc(C)cc1	-10.0	-3.1	-58.7	112.7*	-21.5	66.5*
CCn1c(C(C)NC(=O)c2cccs2)nc2ccccc21 (configuration not stated)	23.5	-10.8	9.7	10.3	-8.6	-6.9
COc1nc(-c2ccccc2)ccc1-c1noc(-c2cccnc2)n1	70.6*	-29.0	-12.1	x	-6.9	x
CN1C(=O)c2cc(NC(=O)NCc3ccccc3)ccc2OC[C@@H]2O[C@@H](CC(=O)NCC3CCCCC3)CC[C@@H]21	-4.3	x	56.2	19.4	120.0*[16.7 µM]	6.8
CO[C@@H]1CN(C)C(=O)c2ccc(NC(=O)C3CCC3)cc2OC[C@H](C)N(CC2CCCCC2)C[C@@H]1C	-2.6	7.5[16.7 µM]	-7.4	-3.7	x	-11.1
Cc1nnc(N/N=C/c2cc(C)n(-c3ccc(F)cc3)c2C)n1N	x	x	x	119.7*	x	-8.4
N#Cc1ccc(-c2ccc([C@@H]3[C@@H]4CN(S(=O)(=O)c5ccc(-c6ccccc6)cc5)C[C@H]3N4)cc2)cc1	5.7	x	x	75.4*	x	7.4
C[C@@H]1CN([C@@H](C)CO)C(=O)c2cc(NS(=O)(=O)c3cn(C)cn3)ccc2O[C@@H]1CN(C)C(=O)Nc1ccccc1	-7.7	13.1[16.7 µM]	x	x	-1.9[16.7 µM]	-3.5
Cc1nc2ncnn2c(N2CCN(c3cccc(C(F)(F)F)c3)CC2)c1C	x	60.1*	19.3	x	-20.2	x
COc1cccc(-c2cnc3c(c2)C(=O)N([C@H](C)CO)C[C@H](C)[C@H](CN(C)C(=O)CN(C)C)O3)c1	23.5	-19.2[16.7 µM]	-0.6	x	8.1[16.7 µM]	-4.0
O=C(CSC1=Nc2ccccc2C2=NC(Cc3c[nH]c4ccccc34)C(=O)N12)NC1CCCCC1 (configuration not stated)	x	113.8*	-16.0	x	17.9	x
CN(C)c1ccc(C=c2c3ccccc3n3c2cc(-c2ccccc2)[n+]3C)cc1	x	-36.0	x	95.0*	x	-10.1
CC(=O)c1ccc(N(C(=O)Cc2c[nH]c3ccccc23)C(C(=O)NC2CCCCC2)c2cccs2)cc1 (configuration not stated)	x	-52.0	-17.1	-13.0	8.8	x
O=C(Nc1ccc(C(F)(F)F)cc1)Nc1ccc2c(c1)[C@H]1C[C@@H](CC(=O)N3CCc4ccccc4C3)O[C@H](CO)[C@H]1O2	8.5	u	-5.5	97.5*	0.8[16.7 µM]	2.9
CCOc1ccccc1CNC(=O)Cn1ccc2cc(S(=O)(=O)N3CCCCCC3)ccc21	-24.5	27.3	-8.5	32.3	22.3	x
Cc1cccc(S(=O)(=O)Nc2cccc(-c3cn4ccsc4n3)c2)c1	x	x	17.2	x	77.5	x
CCCC(=O)Nc1ccc2c(c1)OC[C@H](C)N(C(=O)CN(C)C)C[C@@H](C)[C@H](OC)CN(C)C2=O	x	57.7*[16.7 µM]	4.8	-5.4	x	-0.3
CO[C@H]1CN(C)C(=O)c2ccc(NC(=O)c3ccccc3)cc2OC[C@@H](C)N(C(=O)C2CC2)C[C@H]1C	-5.6	-16.5[16.7 µM]	5.6	10.0	12.7[16.7 µM]	-7.4
COc1cccc(CNC(=O)CCn2c(=O)oc3ccccc32)c1	x	-82.9	3.5	x	0.5	x
SMILES	GSIS activator	Env fusion inh	C2C12 statin	PAX8 inh HTS	miR122 inh	EWS-Fli inh
CCCCc1nnc(NC(=O)CCS(=O)(=O)c2ccc(Cl)cc2)s1	4.2	x	16.1	76.8*	0.6	-22.8
COc1ccc(NC(=O)C2Cc3c(-c4cccc(NC(C)=O)c4)ccnc3O2)cc1 (configuration not stated)	3.8	-324.5	-52.3	0.1	9.9	52.2*
O=C(CN1CCOCC1)NCC[C@@H]1CC[C@@H](NC(=O)c2ccc3c(c2)OCO3)[C@@H](CO)O1	-2.5	-1.8[16.7 µM]	-9.2	6.5	x	3.1
O=C(Nc1c(-c2ccccc2)nc2ccccn12)c1ccco1	x	-22.9	27.4	1.6	-2.9	x
O=S(=O)(NCC1CCN(S(=O)(=O)c2ccccc2)CC1)c1ccccc1	x	-61.5	136.5*	14.0	27.7	x
COc1ccccc1NC(=O)C(=O)Nc1ccc2c(c1)N(C(=O)C1CC1)CCC2	-1.6	-9.4	-18.8	78.6*	x	-26.4
O=C(N/N=C/c1c(O)ccc2ccccc12)c1cccc(C(F)(F)F)c1	-25.9	-324.8	x	69.8*	x	x
COc1ccc(N2C(=O)CC(Sc3nnnn3-c3ccc(F)cc3)C2=O)cc1 (configuration not stated)	-7.7	11.4	-1.5	95.0*	-19.1	13.4
CCCNC(=O)Nc1ccc2c(c1)C(=O)N(C)[C@@H]1CC[C@@H](CC(=O)NCC3CCCCC3)O[C@@H]1CO2	-14.3	2.0[16.7 µM]	48.2	-3.4	-33.3[16.7 µM]	1.5
C#CCN(C[C@@H]1[C@@H](OC(=O)NCC2CCCCC2)[C@@H](OC(=O)NCC2CCCCC2)Cn2c(=O)ccc(=O)n21)S(=O)(=O)c1ccc(C)cc1	-27.6	x	-206.8	115.9*	-30.6	38.2
CCC(=O)N1C[C@H](C)[C@@H](OC)CN(C)C(=O)c2cc(NC(=O)NC(C)C)ccc2OC[C@@H]1C	4.5	x	-8.9	x	-2.1[16.7 µM]	0.8
COc1ccc(C#Cc2ccc3c(c2)[C@]2(C(=O)N3)[C@H](c3ccccc3OCCO)N3[C@H](c4ccccc4)[C@H](c4ccccc4)OC(=O)[C@H]3[C@@H]2C(=O)NC[C@H](O)c2ccccc2)cc1	x	43.9[16.7 µM]	x	88.8*	x	3.0
C[C@@H]1CCCCO[C@H](CN(C)C(=O)NC2CCCCC2)[C@@H](C)CN([C@H](C)CO)C(=O)c2cc(NC(=O)Nc3ccccc3)ccc2O1	-3.2	0.3[16.7 µM]	x	4.5	11.2[16.7 µM]	-2.0
Cc1ccc2c(c1)N(C(C)C(=O)NCc1cccs1)C(=O)CO2 (configuration not stated)	51.0*	4.7	2.1	0.8	4.9	-3.4
Nc1nc(CCl)nc(Nc2ccccc2)n1	3.5	1.8	x	88.5*	x	33.8

Assay outcomes as filed in PubChem.
